# Pf Dd2 inh = Plasmodium falciparum Dd2 growth inhibition; P. falciparum Dd2 growth, SYBR Green, 72 h; Potency, µM (titrated, usually from 28.9 µM), for the others: at the top dose activity, negative = inhibition, most hits filed as inhibitors; hit rate 4.3% among 120,000; active = well fitted inhibition curve with a large enough effect;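 note: plate controls were DMSO vehicle for no effect and reference drug for full effect; nearly all actives have a fitted effect of over 65% in size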
#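 Readout: SYBR Green fluorescence, 485 nm excitation, 535 nm emission, after ~16 h lysis at 37C. Before that, Dd2-infected red cells (2.5% hematocrit) grew 72 h with compound, 29 uM top final concentration.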
# An asterisk follows results filed as active; i = inactive; [ ] = another dose, or the depositor's remark. Only a selection was taken, and hits are over-represented in it overall. Potency is the fitted concentration of half-maximal effect.
SMILES,Pf Dd2 inh
O=C(O)C[C@@H]1CCN(C(=O)Cc2ccccc2)C[C@@H]1CCN1CCC[C@H]1C(=O)O,12%[44.1 µM]
O=C(CC1COCCN1C(=O)c1cc(F)ccc1F)NCc1cccnc1 (centres undefined),9%
O=C1NCCCN1C1CCN(Cc2ccccc2C(F)(F)F)CC1,i
CCC(=O)N1CCc2cc(Br)cc(S(=O)(=O)N3CCCC(C(=O)N(C)c4ccc(Br)cc4)C3)c21 (centres undefined),8.9µM*
Cc1ccc(CN2CCn3c(nnc3[C@@H]3C[C@@H](O)CN3Cc3cccnc3)C2)s1,-17%
COc1cccc(NC(=O)c2sc3nc(C)c(C(=O)Nc4ccc(C)cc4C)c(-c4ccco4)c3c2N)c1,3.2µM*
CNC(=O)[C@@H]1CN(C(=O)c2ccc(Br)o2)C[C@H]1c1n[nH]c(C)n1,18%
Cc1ccc(CN2C[C@@H](CO)[C@H](NC(=O)c3ccccc3)C2)nc1,-20%
O=C(Cc1cccc(Cl)c1)N1CCC(c2nn(Cc3ccccc3)c(=O)[nH]2)CC1,i
COc1ccc(C(=O)N2CCC3(CC2)OCC(C(=O)NC2CC2)N3C(=O)c2ccccc2)cc1OC (centres undefined),-12%
NCc1ccccc1-c1cnc2ccccc2c1,10µM*
O=C(COc1ccccc1)N[C@@H]1C[C@H](Cn2cc(C3CC3)nn2)[C@@H](O)[C@H]1O,-7%[44.1 µM]
O=C1CN(C(=O)COc2ccc(Cl)cc2)C(c2ccc(F)cc2)c2cc(Cl)ccc2N1 (centres undefined),10µM*
O=C(Cc1ccc(N2CCNC2=O)cc1)N1CCC2(CC1)[C@H](O)C[C@@H]2O,-2%
CC(C)OCCCNC(=O)C1Cn2cccc2C(=O)N1Cc1cccnc1 (centres undefined),-13%
COc1ccc(-c2cc(-c3ccc(F)cc3OC)cn3cncc23)cc1,6.3µM*
CN1CCC(C(=O)N2Cc3ccccc3CC3(CCN(C)C3)C2)CC1 (centres undefined),14%
COc1ccc(Cl)cc1NC(=O)CCC1CCCN(C(=O)CN2CCOC2=O)C1 (centres undefined),1%
Cc1cc(=O)oc2cc(OCC(=O)Nc3ccc(O)c(C(=O)O)c3)ccc12,5%
Cc1cc(CN2CCN(C(=O)CNC3CC3)CC(C(=O)O)C2)on1 (centres undefined),-2%
CC1=C[C@@H](CN2CCN(C)CC2)[C@H](C(C)C)C[C@H]1Cc1nnc(-c2ccc(N(C)C)cc2)o1,4µM*
COc1ccc(NC(=O)c2oc3ccc4c(c3c2C)C(=O)CC(C)(C)O4)cc1OC,i
O=C(Nc1ccc(Cl)cc1)c1cc(S(=O)(=O)N2CCc3ccccc32)ccc1F,1%
COc1cc(CN2CCN(c3ncnc4[nH]ccc34)CC2CCO)cc(OC)c1 (centres undefined),-8%
O=Cc1ccc(-c2ccc(F)cc2)cc1,18%[44.1 µM]
SMILES,Pf Dd2 inh
COCc1cc(C[C@@H]2C[C@H](NCC3CC3)C2(C)C)no1,i
CC(C)OCCCNC(=O)c1nn(C)c2c1CSc1ccccc1-2,-23%
O=C(CCNc1c(-c2cccc(F)c2)nc2cnccn12)NCC1CCCO1 (centres undefined),i
Cc1nc2cccnc2n1CC1CCCN(S(=O)(=O)c2cccc(Br)c2)C1 (centres undefined),6.3µM*
CN1CC(=O)N(c2ccccc2)Cc2c1ncnc2N1CCC(O)CC1,0%
Cc1cccc2nc(-c3ccccn3)c(Nc3ccc(F)cc3)n12,3.2µM*
COc1ccc(CN2Cc3cc(NC(=O)c4ccc([N+](=O)[O-])cc4)ccc3OC(C)C2=O)c(OC)c1 (centres undefined),10µM*
CCC(C(=O)Nc1cc(F)ccc1F)n1nc(C)c2c(C)n(-c3ccc(C)cc3)nc2c1=O (centres undefined),1%
Cc1nc2n(c1C(=O)N(C)c1ccccc1)CCC(Nc1ccc(F)cc1)C2 (centres undefined),-22%[44.1 µM]
CN[C@@H](CO)C(=O)NCc1nc(-c2ccc(C)cc2)c(-c2ccccn2)[nH]1,-20%
CCOc1ccccc1NC(=O)N1CCc2nc(OCCOC)ccc2C1,i
Cc1noc(C)c1CN1CCCN(S(=O)(=O)c2ccccc2)CCC(=O)NCC1,-2%
c1ccc(Nc2ncc(-c3ccccc3)c3c2OCC3)cc1,22µM*
O=C(c1cnccn1)N1CCC(Oc2ccccc2-c2nc(-c3ccccc3)no2)C1 (centres undefined),-16%
Cn1cc2c3c(cccc31)CN(C(=O)C1CCC1)CC2,-6%
O=C(COc1ccc(F)cc1)NC1CCN(c2cc(C(F)(F)F)ncn2)CC1,5.6µM*
Cc1cnc(C(=O)N2CCOc3ccc(CCC(N)=O)cc3C2)cn1,0%
O=C(O)C1=NOC2CN([S+](=O)([O-])c3cccc(C(F)(F)F)c3)CC12 (centres undefined),22%
COc1ccc(CN2CCC3(CC2)OC(=O)N(Cc2ccccc2C#N)C3(C)c2ccccc2)cc1O (centres undefined),-16%
Cc1ccccc1[C@H]1[C@@H](C(=O)NCCC(=O)O)C[C@@](C)(C(=O)O)N1C,15%
